This is an account of results in PubChem BioAssay.

Activity calls are given as the source filed them.

The nature of assay [1]: A549 cell viability effects, profiling panel, calcein-AM fluorescence, 48 h, basal (AID 1162). As to conditions: higher = more signal.
Assay [2] is described as follows: adipocyte viability effects, profiling panel, cell-based, 3T3-L1 adipocytes, calcein-AM fluorescence, 48 h, basal (AID 1163). Particulars: 3T3-L1 adipocytes viability, higher = more signal.
Assay [3] in a line: HepG2 cell viability effects, profiling panel, calcein-AM fluorescence, 48 h, basal (AID 1164). Particulars: higher = more signal.
Assay [4] can be described thus: MM1S cell viability effects, profiling panel, calcein-AM fluorescence, 48 h, basal (AID 1165).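 Also: viability of MM1S multiple myeloma cells under basal unstimulated conditions.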 Particulars: higher = more signal.
Assay [5] can be described thus: basal RPMI8226 viability, no added stimulus, profiling panel, cell-based, calcein-AM fluorescence, 48 h, PK04 Diversity Set (AID 1166).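 Also: cells grown under basal conditions without added stimulus.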 Particulars: RPMI8226 myeloma viability, higher = more signal.
Assay [6] can be described thus: basal HepG2 mitochondrial membrane potential changes, profiling panel, cell-based, JC-1 fluorescence, 24 h, 100 nL compound (AID 1167). As to conditions: higher = more signal.
The nature of assay [7]: basal 3T3-L1 adipocyte mitochondrial potential changes, profiling panel, cell-based, JC-1 fluorescence, 3T3-L1 adipocytes, 24 h, 100 nL compound (AID 1168). Particulars: JC-1 mitochondrial fluorescence, higher = more signal, called active from +8 up or from −8 down.
The nature of assay [8]: basal RPMI8226 mitochondrial membrane potential changes, profiling panel, cell-based, JC-1 fluorescence, 24 h, 100 nL compound (AID 1169). As to conditions: RPMI8226 myeloma, JC-1 mitochondrial potential fluorescence, higher = more signal.
A short description of assay [9]: basal MM1S mitochondrial membrane potential changes, profiling panel, cell-based, JC-1 fluorescence, 24 h, 100 nL compound (AID 1170). As to conditions: higher = more signal.
A short description of assay [10]: A549 lung cancer cell viability effects, profiling panel, resazurin fluorescence, 24 h, PK04 Diversity Set (AID 1171). Particulars: higher = more signal, called active from +8 up or from −8 down. A general note: The colour change of resazurin is a common sign of viable cells or microbes.
Also: test concentration not given here.

For the molecule `CC1(C)O[C@H]2OC([C@H](O)CON3C(=O)c4ccccc4C3=O)[C@H](O)[C@H]2O1` (stereo not given in full), the z-score in assay [1] is 0.23; in assay [2], 0.0217; in assay [3] it was 0.0029; in assay [4], -0.963; in [5], -0.486; in assay [6], -0.249. Moreover, the z-score was -0.143 (inactive) in [7], -0.484 in assay [8], 0.658 in [9] and 0.368 (inactive) in assay [10].

Consider `COC(=O)[C@H](C)NC(=O)CCC1CC(OC(=O)NCc2ccc3c(c2)OCO3)CC2(CCCC(COC(=O)NCc3ccccc3)O2)O1` (stereo not given in full), for which the z-score in assay [1] was 3.03; in assay [2] it was -0.645; in assay [3] it was 0.558; in assay [4], -0.147; in assay [5] it was 1.27; in [6] it was 1.33. Besides, the z-score is 0.552 (inactive) in assay [7], 0.195 in assay [8], -0.882 in assay [9] and 0.409 (inactive) in assay [10].

Regarding `CCOC(=O)CCN1C(=O)[C@H]2[C@@H]3C(=CC[C@H]2C1=O)C(=O)[C@H]1O[C@H]1[C@H]3O`, the z-score in assay [1] was 0.762; in [2], 0.453; in [3], -0.564; in assay [4], -3.19; in assay [5], -3.72; in assay [6], -1.23. Besides, the z-score in assay [7] was 0.501 (inactive); in assay [8], -1.1; in [9] it was -2.74; in assay [10] it was -0.899 (inactive).

On to `CCCNC(=O)OC[C@H]1O[C@H](CCON=C[C@@H](C)[C@H](OCc2ccccc2)C(C)C)C=C[C@@H]1Oc1ccc(OC)cc1`, for which the z-score is 0.544 in assay [1]; -0.0223 in assay [2]; 1.72 in assay [3]; 0.0415 in assay [4]; -0.0657 in [5]; 0.479 in assay [6]. In addition, the z-score in assay [7] is 0.024 (inactive); in [8], 0.499; in [9], -0.627; in [10], 0.743 (inactive).

In the case of `CCN1C(=O)[C@H]2[C@H]3[C@H](O)[C@H](O)CC(=NOCC[C@@H]4C=C[C@H](OC(C)=O)[C@@H](COC(C)=O)O4)[C@@H]3CC[C@H]2C1=O`, the z-score in assay [1] was 1.03; in [2] it was -0.286; in assay [3], -0.296; in assay [4], 0.0566; in assay [5], -0.727; in [6], -0.301. In addition, the z-score in assay [7] is -0.132 (inactive); in assay [8], 0.572; in assay [9], -0.306; in [10] it was -0.774 (inactive).

Consider `O=C1C=C[C@@H](O)[C@@H]2[C@@H]3C(=O)N(c4cccc(Oc5ccccc5)c4)C(=O)[C@@H]3CC[C@@H]12`, for which the z-score in assay [1] is -0.496; in assay [2], 1.38; in assay [3], 0.0765; in [4] it was -1.03; in [5] it was -2.47; in assay [6] it was 0.111. Moreover, the z-score was 0.717 (inactive) in assay [7], -0.618 in [8], -0.72 in assay [9] and -0.869 (inactive) in assay [10].

Consider `C#CCCCON=C1C[C@@H](O)[C@@H](O)[C@@H]2[C@@H]3C(=O)N(C4CCCCC4)C(=O)[C@@H]3CC[C@@H]12`, for which the z-score was -0.205 in [1]; -0.117 in [2]; -0.139 in assay [3]; 0.183 in assay [4]; -1.94 in assay [5]; -1.32 in [6]. The z-score in assay [7] is -0.462 (inactive); in assay [8], -0.0811; in assay [9], 0.431; in assay [10], -0.255 (inactive).

With `CC#CCOCCC=C1c2ccccc2[C@@H](OC)[C@@H]1C`, the z-score is 0.0337 in [1]; 0.182 in assay [2]; 0.788 in [3]; -2.36 in [4]; -0.234 in assay [5]; -0.19 in assay [6]. The z-score in [7] is -0.669 (inactive); in [8] it was -0.773; in assay [9], -0.831; in assay [10] it was 0.349 (inactive).

As for `CC(CCN1CCCCc2nc(C)c(C)cc21)=NO[C@H](C)c1cn([C@@H]2COC[C@H]2O)nn1`, the z-score in assay [1] was 0.368; in assay [2] it was -0.807; in assay [3], 0.251; in assay [4], 0.287; in assay [5] it was 0.0323; in [6], 0.0457. Also, the z-score in assay [7] was 0.229 (inactive); in assay [8], 1.18; in assay [9], -0.992; in [10], -0.454 (inactive).

As for `CCOC(=O)[C@H](CC(C)C)NC(=O)CCC1CC(OC(=O)NCCc2ccc(F)cc2)CC2(CCCC(COC(=O)NCCOC)O2)O1` (stereo not given in full), the z-score in [1] was 0.0721; in assay [2], -1.02; in [3], -0.384; in [4] it was 0.695; in assay [5], 0.124; in assay [6], -1.21. Besides, the z-score is -0.459 (inactive) in assay [7], 0.64 in assay [8], 0.441 in assay [9] and 0.305 (inactive) in assay [10].

With `CC(C)[C@@H](OCc1ccccc1)[C@H](C)C=NO[C@H](C)c1cn([C@@H]2COC[C@H]2O)nn1`, the z-score was 0.569 in assay [1]; -0.478 in assay [2]; -0.0131 in [3]; 0.0238 in assay [4]; -0.0081 in [5]; -0.479 in [6]. Moreover, the z-score is -0.98 (inactive) in [7], 0.608 in assay [8], -0.601 in assay [9] and -0.516 (inactive) in assay [10].

For `CCOC(=O)[C@H](CC(C)C)NC(=O)CCC1CC(OC(=O)NCCc2ccc(F)cc2)CC2(CCCC(COC(=O)NCCCN3CCCC3=O)O2)O1` (stereo not given in full), the z-score in assay [1] is 0.332; in [2], -1.03; in assay [3] it was 0.0317; in [4], -0.528; in assay [5], -1.8; in assay [6], -0.556. Moreover, the z-score in assay [7] was -0.139 (inactive); in assay [8] it was -0.912; in [9], 0.131; in assay [10], 0.601 (inactive).

In the case of `CC[C@@H](c1ccccc1)n1c(=O)n2n(c1=O)[C@H]1[C@H](O)[C@@H]3O[C@@H]3C(=NOCc3ccccc3)[C@H]1CC2`, the z-score in assay [1] was -2.83; in assay [2] it was 0.229; in assay [3], -3.76; in assay [4] it was -3.1; in [5], -3.84; in assay [6], 0.517. Besides, the z-score in assay [7] was -0.327 (inactive); in assay [8], -1.05; in assay [9], -1.68; in assay [10] it was -2.54 (inactive).

In the case of `CO[C@@H](C(C)C)[C@@H](C)C1OC(=O)CC1O` (stereo not given in full), the z-score was -0.729 in assay [1]; -0.121 in assay [2]; -0.349 in assay [3]; 0.534 in assay [4]; -0.908 in [5]; -0.518 in assay [6]. For the same molecule, the z-score in assay [7] was -0.419 (inactive); in assay [8], -0.147; in [9], -0.0891; in assay [10], -0.196 (inactive).

Consider `O=C1C[C@@H](O)[C@@H](O)[C@@H]2[C@@H]3C(=O)N(Cc4ccccc4)C(=O)[C@@H]3CC[C@H]12`, for which the z-score in assay [1] is -0.801; in assay [2], 0.241; in [3], 0.175; in [4], -0.0999; in [5] it was 0.549; in assay [6] it was -0.511. Besides, the z-score was -0.919 (inactive) in [7], 0.0436 in assay [8], -0.281 in assay [9] and -0.673 (inactive) in assay [10].

With `CCOC(=O)[C@H](CC(C)C)NC(=O)CCC1CC(OC(=O)NCc2ccc3c(c2)OCO3)CC2(CCCC(COC(=O)NCCOc3ccccc3)O2)O1` (stereo not given in full), the z-score is -0.253 in [1]; -0.36 in assay [2]; -1.78 in [3]; -2.19 in assay [4]; -1.43 in assay [5]; -1.66 in [6]. Besides, the z-score was 0.278 (inactive) in assay [7], -0.879 in assay [8], -0.0386 in [9] and 0.494 (inactive) in assay [10].
